Compound activity from PubChem BioAssay.
Hits are enriched below; roughly 2.2% of the tested compounds scored in any of these assays.
TRPM1 prom inh = inhibitors of MITF-driven TRPM1 promoter in melanoma cells | SK-MEL-5 TRPM1 promoter luciferase, 24 h | inhibition, % at 12.5 µM | 0.83% of 330,000 active | AID 488899;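 active = mean inhibition across replicates of 60% or more, whatever share of single replicates reaches that level; inconclusive = some that reach 60%, reason not given; inactive = mean inhibition across replicates below 60%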
PGC1a acetyl inh = modulators of PGC1a acetylation; 0.17% of 350,000 active; inhibition, % at 15.6 µM; U2OS PGC1a acetylation, AlphaScreen anti-acetyl-lysine; with virally co-expressed GCN5 acetyltransferase;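 active = every replicate shows inhibition of at least 40%; inconclusive = mean inhibition at least 40% but some replicate below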;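 note: 0% = neutral control wells and 100% = positive control wells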
PAX8 inh HTS = inhibitors of PAX8 transcriptional activity in RMG-I cells; RMG-I TPO-luciferase reporter, SteadyGlo, 24 h; inhibition, % at 12.6 µM; 1.2% of 360,000 active;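 active = mean replicate inhibition at least 60% with every replicate also reaching 60%; inconclusive = only one of the two criteria is met; inactive = mean below 60% and not all replicates reaching 60%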;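 note: luciferase light reporting Pax8 driven TPO promoter activity; plate controls were median of neutral control wells for no effect and mitoxantrone controls for full effect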
EWS-Fli inh = EWS/Fli transcriptional activity inhibition; A673 NR0B1-luciferase reporter, viability-normalised; inhibition, % at 12.6 µM; 0.67% of 350,000 active;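 active = mean inhibition of at least 50% after viability correction, with every replicate also passing that limit; inconclusive = mean reaches 50% but only one of two replicates passes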;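 note: firefly luciferase signal divided by Alamar Blue viability fluorescence both relative to DMSO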
LMP1 NFkB inh = Epstein-Barr LMP1 NF-kappaB reporter inhibition; AID 504558; inhibition, % at 12.5 µM; LMP1-induced NF-kappaB luciferase reporter cells, luminescence; 0.69% of 350,000 active; in the data active = inhibition above about 41%; inconclusive = no clear call, values can overlap the other calls;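 note: 0% = neutral control wells and 100% = reference inhibitor control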
LGR2 inh = blocks bursicon-induced cAMP signaling via Drosophila LGR2; HEK293 LGR2, CRE-luciferase, bursicon-stimulated, 4 h; inhibition, % at 9.99 µM; 0.35% of 380,000 active;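 active = drop in luminescence signal, shown as inhibition above about 50% in the replicate tests, limit read from the data, passing the limit was not always enough; inconclusive = probably only some replicates passing the limit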;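 note: agonist challenge used bursicon conditioned medium at about half maximal strength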
* hit, by the source's call; ? = inconclusive; . = no result given.

SMILES	TRPM1 prom inh	PGC1a acetyl inh	PAX8 inh HTS	EWS-Fli inh	LMP1 NFkB inh	LGR2 inh
Cc1ccn2cc(-c3ccc(Br)cc3)nc2c1	19	9	1	62*	24	59*
O=C(C[C@@H]1CC[C@@H]2[C@H](COC[C@H](O)CN2Cc2ccc(Oc3ccccc3)cc2)O1)N1CCN(c2ccccc2)CC1	.	-9	62*	7	.	20
O=C(NCc1nnnn1-c1ccc(F)cc1)c1ccc([N+](=O)[O-])o1	34	.	70*	8	-24	-3
COc1ccc2c(c1)c1ncn(CCN3CCCC3)c(=O)c1n2C	4	14	.	.	-3	.
O=C(C[C@H]1C[C@H]2c3cc(NC(=O)Cc4ccncc4)ccc3O[C@H]2[C@@H](CO)O1)NCCN1CCCCC1	.	-1	22	-7	.	15
Cc1cccc(Cn2c(O)c(N=NC(=S)Nc3ccccc3F)c3ccccc32)c1	29	.	28	31	39	-11
O=C(C[C@@H]1C[C@H]2c3cc(NC(=O)Nc4ccc(C(F)(F)F)cc4)ccc3O[C@H]2[C@H](CO)O1)NCc1ccc(Cl)cc1	.	-26	94*	23	.	19
CN1CCN(C(=O)C[C@H]2CC[C@@H]3[C@H](COC[C@@H](O)CN3C(=O)C3CC3)O2)CC1	.	3	10	-2	.	1
CO[C@@H]1CN(C)C(=O)c2ccc(NC(=O)NC(C)C)cc2OC[C@H](C)N(C(=O)NC(C)C)C[C@H]1C	.	0	.	-3	.	17
CC(=O)Nc1ccc2c(c1)C(=O)N(C)[C@H]1CC[C@H](CC(=O)Nc3cccc(C(C)C)c3)O[C@@H]1CO2	.	-3	23	1	.	4
Cc1noc(C)c1NC(=O)NCC[C@@H]1CC[C@H](NC(=O)Nc2cccc(F)c2)[C@H](CO)O1	.	-2	1	-8	.	0
CCOC(=O)c1ccc(Nc2ncnc3c2cnn3C)cc1	-31	-10	.	.	-23	1
C[C@@H]1CCCCO[C@@H](CN(C)Cc2ccc(C(F)(F)F)cc2)[C@H](C)CN([C@@H](C)CO)C(=O)c2cc(NS(=O)(=O)c3ccc(F)cc3)ccc2O1	.	0	105*	71*	.	-1
COc1ccc(NC(=O)Nc2ccc3c(c2)C(=O)N([C@@H](C)CO)C[C@H](C)[C@H](CN(C)Cc2ccc(C(F)(F)F)cc2)OCCCC[C@@H](C)O3)cc1	.	3	57	4	.	-4
O=C(Nc1ccccc1N1CCN(C(=O)c2ccccc2)CC1)c1ccc([N+](=O)[O-])o1	62*	.	68*	4	3	-2
CCCNC(=O)Nc1ccc2c(c1)C(=O)N(C)C[C@H](OC)[C@H](C)CN(CCC(F)(F)F)[C@@H](C)CO2	.	2	.	-13	.	-9
Cc1ccc(/C=C/C(=O)NC2=NCCS2)cc1	-10	-1	29	50	-11	72*
COc1ccc(NC(=O)Nc2ccc3c(c2)[C@@H]2C[C@@H](CC(=O)O)O[C@H](CO)[C@@H]2O3)cc1	.	10	-13	.	.	-8
Cc1ccc(/C=C/C(=O)c2ccc([N+](=O)[O-])o2)cc1	.	.	27	64*	.	16
COc1cccc(-c2cnc3c(NC=O)cc(-c4ccc(OC)cc4OC)cn23)c1	.	-20	99*	32	.	-28
C[C@@H]1CN([C@H](C)CO)C(=O)c2c(c3ccccc3n2C)-c2ccccc2CO[C@@H]1CN(C)Cc1ccc(-c2ccccc2)cc1	.	-19	18	-3	.	4
CC(C)CN(C(=O)COC(=O)c1ccc([N+](=O)[O-])s1)c1c(N)n(Cc2ccccc2)c(=O)[nH]c1=O	60*	-5	-2	-3	8	2
CCC(=O)NC1=C(Cl)C(=O)C(NC(=O)CC)=C(Cl)C1=O	23	7	86*	25	11	9
Cc1ccc(-c2ccc3c(c2)O[C@@H](CN(C)C(=O)C2CCCCC2)[C@@H](C)CN([C@H](C)CO)S3(=O)=O)cc1	.	19	.	4	.	14
